Test results taken from PubChem BioAssay (NCATS).
Inconclusive results are not listed. Unmarked numbers belong to inactive results. Active and inactive are the calls of the source. Calls come from the whole dose curve; as a rule, active = well fitted inhibition curve with a large enough effect; inconclusive = small, poorly fitted or top-dose-only effect; inactive = flat fitted curve, though single readings scatter.

Biological target: Calcium and integrin-binding protein 1 (Homo sapiens) (UniProt Q99828)
Sequence (Q99828 whole entry, looked up): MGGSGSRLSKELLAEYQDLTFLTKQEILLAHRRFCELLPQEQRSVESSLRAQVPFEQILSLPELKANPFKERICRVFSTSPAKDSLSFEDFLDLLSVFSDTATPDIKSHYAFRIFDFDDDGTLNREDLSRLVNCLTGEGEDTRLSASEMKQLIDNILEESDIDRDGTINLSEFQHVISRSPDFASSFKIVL
Test: Primary qHTS for Identification of Calcium Integrin Binding Protein 1 (CIB1) Competitor (AID 1508620);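 note: GST tagged CIB1 binding a fluorescein labelled alphaIIb integrin peptide tracer; top concentration of the series differs between compounds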
Settings: CIB1-GST / FITC-alphaIIb peptide fluorescence polarization; series mostly up to 114 µM; activity change, negative = inhibition: at the top concentration
How it was run: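 Fluorescence polarization competition: CIB1-GST (1 uM final) preincubated with compound 15 min at room temperature, then FITC-labeled alphaIIb peptide (100 nM final) added for another 15 min. Polarization read at Ex 480/Em 540.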
% is set by controls: 0 for no effect and ±100 for the full control effect.

| Structure (SMILES) | activity change, negative = inhibition [%] | Potency |
| --- | --- | --- |
| COc1cc(/C=C2\C(=O)Nc3ccccc32)ccc1O | -2.15 |  |
| NC(=O)C1CCN(c2nc(-c3ccccc3Br)cs2)CC1 | -0.366 |  |
| Cc1ccnc(CC(=S)N2CCN(c3cccc(C(F)(F)F)c3)CC2)c1 | -25.1 |  |
| O=C(Cc1nnc(-c2ccncc2)s1)Nc1ccc(F)c(C(F)(F)F)c1 | 6.46 |  |
| NC(=O)C1CCN(c2nc(-c3cc4ccccc4o3)cs2)CC1 | -1.82 |  |
| Cc1ccc(OCCn2c(CCNC(=O)c3ccc(F)cc3F)nc3ccccc32)cc1 | 7.31 |  |
| Cc1ccc(CNc2ncnc3ccc(-c4oc(-c5ccccc5)nc4C)cc23)o1 | -7.71 |  |
| O=C(Nc1ccc(Cl)c(Cl)c1)Nc1ccnc(-c2ccncc2)n1 | 0.417 |  |
| COc1cc2c(s1)c1cnn(Cc3ccccc3F)c(=O)c1n2C | 5.29 |  |
| O=C1CCc2cc(S(=O)(=O)Nc3cccnc3)ccc2N1 | 5.83 |  |
| CC(=O)Nc1sc2c(c1-c1nc3ccccc3s1)CN(C(C)C)C2 |  | inactive |
| Cc1nc(-c2ccc([S+](=O)([O-])N3CCN([S+](=O)([O-])c4c(F)cccc4F)CC3)s2)cs1 | -4.39 |  |
| O=C(CCc1ccccc1)Nc1cccc([S+](=O)([O-])Nc2ccccc2F)c1 | 0.363 |  |
| Cn1c2cc(B(O)O)sc2c2cnn(Cc3ccc(F)cc3F)c(=O)c21 | -7.28 |  |
| Cc1cn([C@H]2C[C@H](N[S+](=O)([O-])Cc3cccc(Cl)c3)[C@@H](CO)O2)c(=O)[nH]c1=O | -0.58 |  |
| CC(=O)c1c(C)[nH]c(C(=O)Nc2ccc(OCCCN(C)C)c(S(=O)(=O)Nc3ccc(Br)cc3)c2)c1C | -8.33 |  |
| Cn1nnnc1Sc1ncnc2scc(-c3ccc(Br)cc3)c12 | 2.39 |  |
